# Reference: PubChem BioAssay
# Activity calls are given as the source filed them.
# How the values were obtained:
# [1] = binders of probe aFSTL3 on microarray, primary screen, stem cell growth factor project, biochemical, small-molecule microarray, fluorescence 635/667 (AID 1064); settings: higher = more signal;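 further: measures binding of the biotinylated anti-FSTL3 antibody to printed compounds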
# [2] = binders from COS7 lysate, DM2A8 probe, primary screen, torsin A project, cell lysate, small-molecule microarray, fluorescence 635/667 (AID 1065); settings: higher = more signal, COS7 lysate expressing mutant human TOR1A
# [3] = binders of probe aFGF2 on microarray, primary screen, stem cell growth factor project, biochemical, small-molecule microarray, fluorescence 635/667 (AID 1067); settings: higher = more signal;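 further: measures binding of biotinylated aFGF2 protein to printed compounds on slides; z-score merges feature fluorescence and signal-to-noise across triplicate slides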
# [4] = binders of probe aFGF10 on microarray, primary screen, stem cell growth factor project, biochemical, small-molecule microarray, fluorescence 635/667 (AID 1071); settings: higher = more signal;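 further: score merges 667 nm spot intensity and signal to noise from triplicate slides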
# [5] = molecular target: Neurogenic locus notch homolog protein 2 (Homo sapiens) (UniProt Q04721); assay: Notch2 binders on small-molecule microarrays, primary screen, biochemical, small-molecule microarray, 635 nm fluorescence, stem cell growth factors (AID 1073); settings: Notch2 binding, higher = more signal
# [6] = molecular target: Pro-neuregulin-1, membrane-bound isoform (Homo sapiens) (UniProt Q02297); assay: NRG1 binders on small-molecule microarrays, primary screen, psychiatric disease protein project, biochemical, small-molecule microarray, fluorescence 635/667 (AID 1075); settings: NRG1 binding, 635 nm fluorescence, higher = more signal;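 further: score combines 667 nm spot fluorescence with signal to noise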
# [7] = tested on: Neuregulin-1 EGF-like domain; assay: binders of neuregulin-1 EGF-like domain, primary screen, biochemical, small-molecule microarray, 635 nm fluorescence (AID 1081); settings: small-molecule microarray binding, higher = more signal;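 further: binding of the protein to compounds printed on small-molecule microarray slides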
# [8] = FRG1 promoter luciferase signal modulators, primary screen, FRG1 inhibition for FSHD, cell-based, C2C12 myotubes, firefly/Renilla luciferase, luminescence (AID 1084); settings: higher = more signal, called active from +8 up or from −8 down
# [9] = binders of probe aFST on microarray, primary screen, stem cell growth factor project, biochemical, small-molecule microarray, fluorescence 635/667 (AID 1086); settings: higher = more signal;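 further: score merges 667 nm fluorescence with signal-to-noise of each printed compound spot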
# [10] = binders of probe aHhip on microarray, primary screen, stem cell growth factor project, biochemical, small-molecule microarray, fluorescence 635/667 (AID 1087); settings: higher = more signal;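 further: score merges spot fluorescence at 667nm with spot signal to noise ratio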
# [11] = tested on: PRMT1 (protein arginine N-methyltransferase 1); assay: PRMT1 binders on small-molecule microarrays, primary screen, biochemical, small-molecule microarray, 635 nm fluorescence (AID 1088); settings: small-molecule microarray binding, higher = more signal;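 further: binding of Prmt1 protein to compounds spotted on small-molecule microarray slides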
# [12] = yeast growth modulation, basal conditions, primary screen, YJM789 clinical isolate, OD600, 24 h (AID 1089);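 further: growth of clinical yeast isolate S. cerevisiae YJM 789 seeded 1000 cells per well; test concentration not given here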; settings: S. cerevisiae YJM789 growth, higher = more signal, called active from +8 up or from −8 down
# [13] = fission yeast growth modulation, primary screen, strain 972, OD600, 24 h, no modulator (AID 1090);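 further: basal condition with compound alone and no growth modifier present; test concentration not given here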; settings: S. pombe 972 growth, higher = more signal, called active from +8 up or from −8 down
# [14] = S. cerevisiae growth modulation with rapamycin, primary screen, strain BY4716, OD600, 96 h (AID 1091); settings: higher = more signal, called active from +8 up or from −8 down; further: test concentration not given here
# [15] = molecular target: Torsin-1A-interacting protein 2 (Homo sapiens) (UniProt Q8NFQ8); assay: LULL1 binders on small-molecule microarray, primary screen, cell lysate, human LULL1 lysate, 635/667 nm fluorescence (AID 1092); settings: hLULL1 lysate binding, 635 nm fluorescence, higher = more signal;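 further: probe is lysate of COS7 cells overexpressing human LULL1; score merges per-feature 667 nm fluorescence with signal-to-noise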
# [16] = E. coli growth modulation, two-sided OD650, primary screen, E. coli filamentation project, strain DRC41, 24 h (AID 1093); settings: OD650, 24 h, higher = more signal, called active from +8 up or from −8 down;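 further: MC1000 strain lacking acrAB efflux and sulA so SOS filamentation is blocked; test concentration not given here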
# [17] = small-molecule microarray binders of probe aLefty2, primary screen, biochemical, biotinylated probe, 635/667 nm fluorescence (AID 1094); settings: higher = more signal;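 further: score merges spot fluorescence near 667 nm with spot signal-to-noise ratio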
# [18] = tested on: Noggin (protein binding on small-molecule microarray); assay: Noggin binders on small-molecule microarray, primary screen, biochemical, 635/667 nm fluorescence (AID 1095); settings: 635 nm fluorescence, higher = more signal;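 further: score merges 667 nm feature fluorescence with signal to noise over triplicate slides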
# [19] = molecular target: Neurogenic locus notch homolog protein 3 (Homo sapiens) (UniProt Q9UM47); assay: NOTCH3 binders on small-molecule microarray, primary screen, biochemical, 635/667 nm fluorescence (AID 1096); settings: NOTCH3 binding, 635 nm fluorescence, higher = more signal
# [20] = small-molecule microarray binders of probe aEGFR, primary screen, biochemical, biotinylated probe, 635/667 nm fluorescence (AID 1097); settings: higher = more signal;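 further: probe is a biotinylated anti-EGFR antibody binding compounds printed on slides; score combines fluorescence near 667 nm and signal to noise of each spot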
# Neurogenic locus notch homolog protein 2 (Homo sapiens), sequence (Q04721 whole entry, looked up, canonical isoform): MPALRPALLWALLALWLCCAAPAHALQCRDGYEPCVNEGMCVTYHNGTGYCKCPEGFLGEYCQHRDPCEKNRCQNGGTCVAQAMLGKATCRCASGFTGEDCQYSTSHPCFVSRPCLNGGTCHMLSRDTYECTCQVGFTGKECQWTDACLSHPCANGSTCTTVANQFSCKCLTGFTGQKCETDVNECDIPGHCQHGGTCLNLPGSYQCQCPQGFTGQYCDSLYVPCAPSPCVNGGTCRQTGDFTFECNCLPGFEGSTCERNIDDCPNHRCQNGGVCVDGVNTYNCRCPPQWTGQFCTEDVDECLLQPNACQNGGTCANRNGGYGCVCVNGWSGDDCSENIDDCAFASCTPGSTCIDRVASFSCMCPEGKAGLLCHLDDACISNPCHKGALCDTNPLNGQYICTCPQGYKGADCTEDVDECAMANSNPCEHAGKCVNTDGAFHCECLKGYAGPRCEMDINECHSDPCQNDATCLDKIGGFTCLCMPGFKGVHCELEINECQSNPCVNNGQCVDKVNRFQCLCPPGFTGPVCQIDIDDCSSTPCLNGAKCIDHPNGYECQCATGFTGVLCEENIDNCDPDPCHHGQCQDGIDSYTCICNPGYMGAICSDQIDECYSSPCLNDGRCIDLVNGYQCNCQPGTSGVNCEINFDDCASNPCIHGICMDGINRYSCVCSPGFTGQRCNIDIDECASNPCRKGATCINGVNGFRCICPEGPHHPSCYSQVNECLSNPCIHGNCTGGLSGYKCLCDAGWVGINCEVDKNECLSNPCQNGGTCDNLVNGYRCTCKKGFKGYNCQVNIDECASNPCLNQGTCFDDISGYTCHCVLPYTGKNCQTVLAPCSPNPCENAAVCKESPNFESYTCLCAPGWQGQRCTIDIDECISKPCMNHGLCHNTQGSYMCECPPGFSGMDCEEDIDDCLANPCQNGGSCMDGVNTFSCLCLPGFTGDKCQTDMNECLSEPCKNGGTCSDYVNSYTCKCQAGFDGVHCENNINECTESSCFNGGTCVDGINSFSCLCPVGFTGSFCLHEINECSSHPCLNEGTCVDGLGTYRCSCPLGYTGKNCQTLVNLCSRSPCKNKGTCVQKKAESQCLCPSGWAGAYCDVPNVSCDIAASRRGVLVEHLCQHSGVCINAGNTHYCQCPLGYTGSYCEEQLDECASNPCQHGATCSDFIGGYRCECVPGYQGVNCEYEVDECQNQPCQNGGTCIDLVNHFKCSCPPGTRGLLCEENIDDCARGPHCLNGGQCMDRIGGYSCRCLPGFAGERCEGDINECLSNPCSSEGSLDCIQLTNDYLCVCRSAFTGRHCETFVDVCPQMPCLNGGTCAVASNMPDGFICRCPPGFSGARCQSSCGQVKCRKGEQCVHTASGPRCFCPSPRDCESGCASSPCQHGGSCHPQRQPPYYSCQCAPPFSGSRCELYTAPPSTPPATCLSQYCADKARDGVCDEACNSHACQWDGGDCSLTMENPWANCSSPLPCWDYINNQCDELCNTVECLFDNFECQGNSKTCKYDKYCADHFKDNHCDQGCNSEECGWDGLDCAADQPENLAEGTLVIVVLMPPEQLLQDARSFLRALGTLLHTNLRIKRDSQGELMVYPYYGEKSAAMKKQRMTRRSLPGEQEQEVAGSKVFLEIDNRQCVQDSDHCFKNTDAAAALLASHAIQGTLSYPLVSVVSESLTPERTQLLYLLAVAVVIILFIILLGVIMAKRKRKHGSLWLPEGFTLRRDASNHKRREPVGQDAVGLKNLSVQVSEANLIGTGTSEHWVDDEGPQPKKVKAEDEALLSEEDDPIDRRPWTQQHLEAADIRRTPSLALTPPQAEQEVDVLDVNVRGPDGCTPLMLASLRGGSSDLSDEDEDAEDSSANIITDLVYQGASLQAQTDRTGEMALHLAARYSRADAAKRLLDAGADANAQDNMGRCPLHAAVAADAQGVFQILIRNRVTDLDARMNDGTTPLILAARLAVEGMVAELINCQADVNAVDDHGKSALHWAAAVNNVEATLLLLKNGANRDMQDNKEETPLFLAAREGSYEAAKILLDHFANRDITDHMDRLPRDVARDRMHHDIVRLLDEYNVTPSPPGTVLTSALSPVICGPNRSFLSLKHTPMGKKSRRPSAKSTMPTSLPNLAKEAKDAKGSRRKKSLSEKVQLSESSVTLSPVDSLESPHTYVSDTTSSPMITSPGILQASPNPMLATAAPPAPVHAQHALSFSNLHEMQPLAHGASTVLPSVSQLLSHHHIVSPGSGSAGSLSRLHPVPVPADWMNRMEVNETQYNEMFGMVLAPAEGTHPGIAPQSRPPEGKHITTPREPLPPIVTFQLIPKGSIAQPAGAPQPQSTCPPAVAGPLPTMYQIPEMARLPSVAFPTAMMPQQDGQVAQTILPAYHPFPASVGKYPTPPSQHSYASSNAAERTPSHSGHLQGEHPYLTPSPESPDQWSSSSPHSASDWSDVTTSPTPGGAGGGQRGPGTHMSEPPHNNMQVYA
# Pro-neuregulin-1, membrane-bound isoform (Homo sapiens), sequence (Q02297 whole entry, looked up, the tested form may be a part, canonical isoform): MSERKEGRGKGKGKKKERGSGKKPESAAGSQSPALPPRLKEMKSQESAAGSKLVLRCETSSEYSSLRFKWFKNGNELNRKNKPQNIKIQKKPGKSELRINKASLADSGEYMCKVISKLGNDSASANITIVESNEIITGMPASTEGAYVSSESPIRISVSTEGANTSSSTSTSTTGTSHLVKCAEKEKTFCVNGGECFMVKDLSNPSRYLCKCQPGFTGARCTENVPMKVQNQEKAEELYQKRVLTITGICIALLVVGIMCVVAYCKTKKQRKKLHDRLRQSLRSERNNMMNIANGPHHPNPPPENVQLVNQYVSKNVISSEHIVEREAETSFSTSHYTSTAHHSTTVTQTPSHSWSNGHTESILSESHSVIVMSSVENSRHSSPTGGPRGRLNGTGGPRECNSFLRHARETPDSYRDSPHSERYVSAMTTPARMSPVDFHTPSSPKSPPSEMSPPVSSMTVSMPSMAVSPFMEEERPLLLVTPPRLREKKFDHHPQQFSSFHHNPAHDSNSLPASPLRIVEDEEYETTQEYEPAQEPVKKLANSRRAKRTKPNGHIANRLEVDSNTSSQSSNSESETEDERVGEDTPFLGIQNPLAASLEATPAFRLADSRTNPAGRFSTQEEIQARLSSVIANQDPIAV
# Torsin-1A-interacting protein 2 (Homo sapiens), sequence (Q8NFQ8 whole entry, looked up): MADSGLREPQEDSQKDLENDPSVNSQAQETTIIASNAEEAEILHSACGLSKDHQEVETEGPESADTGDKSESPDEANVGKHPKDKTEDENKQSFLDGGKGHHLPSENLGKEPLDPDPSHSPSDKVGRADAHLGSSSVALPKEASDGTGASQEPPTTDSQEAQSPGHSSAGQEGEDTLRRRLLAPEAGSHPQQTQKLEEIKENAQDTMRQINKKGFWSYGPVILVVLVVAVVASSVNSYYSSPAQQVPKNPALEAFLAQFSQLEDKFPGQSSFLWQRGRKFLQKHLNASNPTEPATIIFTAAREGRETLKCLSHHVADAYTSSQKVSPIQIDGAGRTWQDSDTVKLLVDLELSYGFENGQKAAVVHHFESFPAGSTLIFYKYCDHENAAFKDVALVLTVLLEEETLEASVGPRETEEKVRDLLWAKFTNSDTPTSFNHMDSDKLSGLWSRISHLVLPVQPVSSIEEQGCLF
Compound,composite z-score [1],composite z-score [2],composite z-score [3],composite z-score [4],composite z-score [5],composite z-score [6],composite z-score [7],z-score [8],composite z-score [9],composite z-score [10],composite z-score [11],z-score [12],z-score [13],z-score [14],composite z-score [15],z-score [16],composite z-score [17],composite z-score [18],composite z-score [19],composite z-score [20]
CC(=O)NCCCC[C@@H]1NC(=O)[C@@H]2C[C@H](C(=O)NCc3ccc(F)cc3)[C@H](c3cccc(OCCO)c3)N2C1=O,0.617,-0.0522,-0.0038,0.107,-0.417,1.39,1.36,0.967 (inactive),-0.205,-0.0237,0.631,0.592 (inactive),0.16 (inactive),0.205 (inactive),2.43,0.496 (inactive),0.207,0.584,-0.515,-0.0953
Cc1ccc(S[C@]2(C(=O)NCCCN(C)C)CC(=O)N(Cc3ccccc3)[C@@H]2c2ccc(CO)cc2I)cc1,1.04,-1.08,-0.0785,-0.244,-0.189,1.39,0.727,-0.463 (inactive),1.04,-0.427,0.25,-1.87 (inactive),-4.8 (inactive),0.768 (inactive),2.68,-0.563 (inactive),0.373,-0.869,-0.723,-0.13
COCCCNC(=O)[C@@]1(Sc2ccc(C)cc2)CC(=O)N(Cc2cc(C(F)(F)F)cc(C(F)(F)F)c2)[C@@H]1c1ccc(CO)cc1I,1.12,-0.181,-0.147,-0.811,-1.43,2.17,1.35,-0.925 (inactive),-0.265,1.67,-0.217,-1.27 (inactive),-3.56 (inactive),0.0085 (inactive),1.46,0.486 (inactive),-0.105,-1.76,-0.973,-0.288
CCCC[C@H]1OB(O)C[C@H]2C1=C(COC)C[C@H]1C(=O)N(Cc3ccccc3)C(=O)[C@H]12,-0.193,0.323,0.0644,0.3,0.908,0.173,-0.334,-0.788 (inactive),0.633,0.124,-0.0448,-0.776 (inactive),-1.69 (inactive),-1.69 (inactive),0.58,2.71 (inactive),-0.113,0.321,0.75,-0.0958
CC[C@@H]1C=C(C(=O)O)[C@H](c2ccccc2)N1S(=O)(=O)c1ccc([N+](=O)[O-])cc1,0.0455,-0.0271,-0.0669,0.223,0.989,1.86,1.08,-2.22 (inactive),0.13,-0.0831,0.372,0.308 (inactive),-0.434 (inactive),0.632 (inactive),3.38,-1.86 (inactive),0.0634,-0.297,0.481,0.0276
C=CCc1cccc([C@@H]2[C@@H](C)CC[C@H]3C(=O)N4[C@H](c5cccc(CC=C)c5)[C@@H](C)CC[C@H]4C(=O)N23)c1,0.0575,0.537,-0.0677,0.873,1.07,1.12,0.536,0.313 (inactive),0.56,0.154,0.592,-0.988 (inactive),0.0313 (inactive),6.6 (inactive),0.785,0.533 (inactive),0.0163,0.432,0.671,-0.124
CN(C)C(=O)[C@@]1(Cc2ccccc2N=[N+]=[N-])N=C(c2ccc(OCCCO)cc2)O[C@H]1c1ccccc1CN=[N+]=[N-],0.832,2.05,0.0914,0.665,1.56,1.56,1.23,-2.27 (inactive),0.961,0.0274,1.56,-1.92 (inactive),-1.62 (inactive),1.62 (inactive),3.57,0.859 (inactive),0.839,1.35,1.06,0.355
O=C1c2ccccc2[C@@]2(Cc3ccccc3N(CC(F)(F)F)C2=O)[C@H](c2ccc(CO)cc2)N1C1CCCCC1,-0.2,0.438,-0.0199,0.354,0.455,0.492,1.47,-0.555 (inactive),-0.415,-0.0618,0.778,0.315 (inactive),-0.958 (inactive),-1.99 (inactive),1.08,0.825 (inactive),0.0598,1.05,0.601,0.0376
CC(=O)NCCCC[C@@H]1NC(=O)[C@H]2C[C@@H](C(=O)NCCCCCCN(C)C)[C@@H](c3cccc(OCCO)c3)N2C1=O,0.0256,2.05,0.0996,1.24,1.54,0.681,1.35,2.92 (inactive),0.861,0.0053,1.53,-1.05 (inactive),-0.36 (inactive),-0.391 (inactive),3.07,0.0161 (inactive),0.536,1.87,1.02,0.539
COc1cccc([C@@H]2[C@@H](C)CC[C@H]3C(=O)N(C)[C@@H](C(C)C)C(=O)N23)c1,-0.413,0.353,-0.174,0.391,0.188,0.0253,0.475,0.056 (inactive),-0.0409,0.154,-0.652,-0.0534 (inactive),-0.719 (inactive),0.369 (inactive),0.21,0.652 (inactive),-0.0113,0.375,0.374,-0.111
O=C1C2C=CC(C(O)Cc3ccccc3)N(Nc3ccc([N+](=O)[O-])cc3)C2C(=O)N1c1ccccc1 (stereo not given),0.159,-0.0657,-0.06,0.699,1.15,1.83,1.33,1.19 (inactive),0.638,0.413,0.623,-0.442 (inactive),0.38 (inactive),1.18 (inactive),2.92,-0.209 (inactive),0.232,0.278,0.864,0.268
